Molecules are shown by their SMILES. Calls of active or inactive are those of the source.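 How the source made its calls, unless noted: active means fluorescence slope higher than the sample average by over 3 SD (cut at about -0.22 in these data, passing the limit was not always enough); inactive means the rest.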

Tested on in the first assay: not listed separately
The assay is described as follows: inhibitors of E-selectin induction by TNFa, primary screen, imaging, HUVEC, immunofluorescence, MLSMR starter and 10KST1 sets (AID 487;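 active means visually confirmed hit in the image check and inhibition above 20%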;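 on inhibition: signal is fraction of cell area covered by stained E-selectin grains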;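 on nuclei count: 100% = median nuclei count of all wells on the same plate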). To be noted: HUVEC TNFalpha-induced E-selectin immunofluorescence imaging, at 2 µM; inhibition: stronger effect = higher value; nuclei count: measured here: cell number, toxicity.
What is called inhibition is the change of the read-out against control, counted positive when it falls. As to `Cc1onc(-c2c(Cl)cccc2Cl)c1C(=O)N1CCc2ccccc21`, the nuclei count was determined as 92.5% and the inhibition is -30.8% (inactive).
For the molecule `CN1CCN(C2=C(Cl)C(=O)N(c3cccc(Cl)c3)C2=O)CC1`, the inhibition was -1.1% (inactive) and the nuclei count is 97.4%.
The corresponding values for `COc1ccc(CCNC(=O)c2ccncc2)cc1OC` are 11.2% (inactive) and 90%.
The corresponding values for `O=c1c2cc(Cl)ccc2[nH]c(=S)n1Cc1ccco1` are -36.1% (inactive) and 102%.
The corresponding values for `Nc1nc(SCc2nc3scc(-c4cccs4)c3c(=O)[nH]2)n[nH]1` are -112% (inactive) and 116%.
Turning to `Cn1c(=O)c2c([nH]c(=O)n2C)n(C)c1=O`, the inhibition is 16.9% (inactive) and the nuclei count amounted to 101%.
The corresponding values for `COc1ccccc1CN1CC(C(=O)NCc2cccnc2)CC1=O` (stereo not given) are -0.1% (inactive) and 113%.
The corresponding values for `COc1ccc(-n2nnnc2SCC(=O)c2ccc(O)c(O)c2)cc1` are -74.4% (inactive) and 112%.
The corresponding values for `Cc1ccc2c(c1)N(CC(=O)Nc1ccc3c(c1)OCCO3)C(=O)CO2` are -6.2% (inactive) and 104%.
Consider `Cc1nc2ccc(N3C(=O)CCC3=O)cc2[nH]1`, for which the inhibition is -42.2% (inactive) and the nuclei count is 113%.
Consider `CCOC(=O)c1oc2ccccc2c1NC(=O)c1cccc(OC)c1OC`, for which the nuclei count stood at 82.8% and the inhibition is 23.6% (inactive).
The corresponding values for `CCC(C)NC(=O)c1ccccc1NC(=O)C(C)N(c1ccccc1)S(C)(=O)=O` (stereo not given) are 99.9% and -7% (inactive).
As to `O=C(Nc1sc2c(c1C(=O)NCc1ccco1)CCCC2)c1ccc2c(c1)OCO2`, the nuclei count was 117% and the inhibition is -56% (inactive).
With `CCOC(=O)c1ccc(NS(=O)(=O)c2ccc3c(c2)CCCN3C(C)=O)cc1`, the inhibition was -93.7% (inactive) and the nuclei count was found to be 125%.
Take `CC12COC3(C(=O)Nc4ccc(Cl)cn4)CC1CCC32C` (stereo not given): the nuclei count is 102% and the inhibition was -32.6% (inactive).
The corresponding values for `CC1CCC2C(C1)c1sc(=O)[nH]c1SC2(C)C` (stereo not given) are 116% and -18.7% (inactive).
The corresponding values for `Brc1ccc(-c2csc(/N=C/N3CCOCC3)n2)cc1` are 102% and 13.5% (inactive).
The corresponding values for `Cc1nnc(SCc2cn3ccsc3n2)n(N)c1=O` are 121% and -50.6% (inactive).
`CCOc1ccc(-c2nnc(N)s2)cc1`: the nuclei count is 90.5% and the inhibition was -8.1% (inactive).
Turning to `C=CCn1c(=O)c(C(=O)Nc2ccccc2C(=O)OCC)c(O)c2ccccc21`, the nuclei count worked out at 122% and the inhibition was -23.1% (inactive).
The corresponding values for `C=CCn1c(COc2ccccc2)nnc1SCC(=O)C(C)(C)C` are 98.4% and 7.8% (inactive).
The corresponding values for `O=C(c1ccco1)N1CCN(C(=O)c2cc3c(s2)-c2ccccc2OC3)CC1` are 102% and 4.9% (inactive).
The corresponding values for `O=C(NCc1cccs1)C1CCCN(c2ncccn2)C1` (stereo not given) are 123% and -10.2% (inactive).
With `Cc1cc(C)c2[nH]c(=O)c(C(c3nnnn3Cc3ccc4c(c3)OCO4)N3CCC(C)CC3)cc2c1` (stereo not given), the inhibition was 70% (inactive) and the nuclei count came out at 73.2%.
The corresponding values for `COc1cccc(-c2nc(CS(=O)(=O)CC(=O)Nc3cc(C)ccc3C)c(C)o2)c1` are -21.2% (inactive) and 104%.
The corresponding values for `Cc1ccc(C2=Nc3ccccc3NC(C)(c3ccc(C)o3)C2)o1` (stereo not given) are -39.9% (inactive) and 100%.
The corresponding values for `CCOC(=O)c1ccc(N=c2sc(C(=O)OC)cc(=O)n2Cc2ccco2)cc1` are 0.2% (inactive) and 112%.
Turning to `COc1ccc2c(c1)C(C)=CC(C)(C)N2C(=O)CSc1nnc(-c2ccc(C)cc2)o1`, the nuclei count is 117% and the inhibition is 14.4% (inactive).
The corresponding values for `CC(C)C1N=C2c3ccccc3N=C(SCc3cc(=O)n4ccccc4n3)N2C1=O` (stereo not given) are 90% and -35.3% (inactive).
The corresponding values for `CCCCN(CCCC)CCn1cnc2c([nH]c3ccc(OC)cc32)c1=O` are 105% and -65.8% (inactive).
The corresponding values for `CC1CC(=O)c2cnc(NCC3CCCO3)nc2C1` (stereo not given) are 107% and 12.9% (inactive).
In the case of `CCC(CO)Nc1ncnc2c1cnn2-c1ccc(Cl)cc1` (stereo not given), the inhibition is 10.3% (inactive) and the nuclei count is 111%.
The corresponding values for `CC(C)CCNC(=O)C(C)N(Cc1ccc(F)cc1)C(=O)c1ccc(CN2CCCCC2)o1` (stereo not given) are 2.1% (inactive) and 106%.
As for `O=C(OC1CCOC1=O)c1ccc(S(=O)(=O)N2CCCCCC2)cc1` (stereo not given), the inhibition is -116% (inactive) and the nuclei count is 97.1%.
The corresponding values for `COC(=O)C1C(=O)c2c([nH]c(C(=O)OCCOC(C)C)c2C)CC1C` (stereo not given) are -46.9% (inactive) and 117%.
In the case of `CC(=O)c1cc(-c2ccc(F)cc2)n(CCC(=O)Nc2cc(C)[nH]n2)c1C`, the nuclei count came out at 118% and the inhibition was 0% (inactive).
In the case of `CCCn1c(=O)c2ccccc2n2c(SCCOc3ccccc3F)nnc12`, the inhibition was 0.6% (inactive) and the nuclei count came to 156%.
The corresponding values for `O=C1c2ccccc2C(Nc2ccc(F)c(Cl)c2)N1Cc1ccco1` (stereo not given) are -37.8% (inactive) and 105%.
The corresponding values for `COCCn1c(COc2ccc(Cl)cc2)nnc1SCC(N)=O` are -31.9% (inactive) and 119%.
The corresponding values for `CCOC(=O)N1CCN(S(=O)(=O)c2ccc(F)c(C(=O)Nc3cc(C)cc(C)c3)c2)CC1` are -87% (inactive) and 111%.

In the next assay the target is Voltage-gated potassium channel subunit beta-2 (Rattus norvegicus) (UniProt P62483). Put plainly: KvBeta enzyme negative modulators, primary screen, biochemical, NADPH fluorescence (AID 622).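 Further: slope of raw intensity against log time taken from 70 to 1610 s.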 The following applies: recombinant KvBeta, 4-cyanobenzaldehyde reduction, at 10 µM, stronger effect = higher value.
Chain of Voltage-gated potassium channel subunit beta-2 (Rattus norvegicus) (P62483 whole entry, looked up): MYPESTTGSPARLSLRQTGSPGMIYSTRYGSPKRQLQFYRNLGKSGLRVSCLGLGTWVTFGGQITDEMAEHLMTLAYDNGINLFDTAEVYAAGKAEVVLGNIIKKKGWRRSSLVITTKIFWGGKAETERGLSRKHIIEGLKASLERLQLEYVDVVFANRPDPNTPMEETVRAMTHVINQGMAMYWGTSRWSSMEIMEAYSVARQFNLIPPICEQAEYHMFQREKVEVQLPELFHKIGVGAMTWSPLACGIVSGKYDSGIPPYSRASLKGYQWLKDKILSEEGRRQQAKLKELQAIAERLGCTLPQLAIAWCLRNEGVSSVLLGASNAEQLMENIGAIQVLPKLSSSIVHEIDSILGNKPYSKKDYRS
Regarding `Cc1onc(-c2c(Cl)cccc2Cl)c1C(=O)N1CCc2ccccc21`, the fluorescence slope is -0.47 (inactive).
Take `CN1CCN(C2=C(Cl)C(=O)N(c3cccc(Cl)c3)C2=O)CC1`: the fluorescence slope was -0.355 (inactive).
Still for that read-out and setting: as for `COc1ccc(CCNC(=O)c2ccncc2)cc1OC`, the figure is -0.499 (inactive); as for `O=c1c2cc(Cl)ccc2[nH]c(=S)n1Cc1ccco1`, -0.597 (inactive).
Same read-out and setting: as for `Nc1nc(SCc2nc3scc(-c4cccs4)c3c(=O)[nH]2)n[nH]1`, the figure is -0.432 (inactive); as for `Cn1c(=O)c2c([nH]c(=O)n2C)n(C)c1=O`, -0.435 (inactive).
On the same count and under the same terms, the value for `COc1ccccc1CN1CC(C(=O)NCc2cccnc2)CC1=O` (stereo not given) was -0.502 (inactive).
Regarding `COc1ccc(-n2nnnc2SCC(=O)c2ccc(O)c(O)c2)cc1`, the fluorescence slope is -0.487 (inactive).
Regarding `Cc1ccc2c(c1)N(CC(=O)Nc1ccc3c(c1)OCCO3)C(=O)CO2`, the fluorescence slope is -0.293 (inactive).
On the same count and under the same terms, the value for `Cc1nc2ccc(N3C(=O)CCC3=O)cc2[nH]1` was -0.553 (inactive).
On the same count and under the same terms, as for `CCOC(=O)c1oc2ccccc2c1NC(=O)c1cccc(OC)c1OC`, the figure is -0.616 (inactive); as for `CCC(C)NC(=O)c1ccccc1NC(=O)C(C)N(c1ccccc1)S(C)(=O)=O` (stereo not given), -0.479 (inactive).
On the same count and under the same terms, the value for `O=C(Nc1sc2c(c1C(=O)NCc1ccco1)CCCC2)c1ccc2c(c1)OCO2` was -0.517 (inactive); that for `CCOC(=O)c1ccc(NS(=O)(=O)c2ccc3c(c2)CCCN3C(C)=O)cc1` was -0.543 (inactive); that for `CC12COC3(C(=O)Nc4ccc(Cl)cn4)CC1CCC32C` (stereo not given) was -0.395 (inactive).
Take `CC1CCC2C(C1)c1sc(=O)[nH]c1SC2(C)C` (stereo not given): the fluorescence slope is -0.365 (inactive).
The same measure, in the same setting: as for `Brc1ccc(-c2csc(/N=C/N3CCOCC3)n2)cc1`, the figure is -0.521 (inactive).
Still for that read-out and setting: the value for `Cc1nnc(SCc2cn3ccsc3n2)n(N)c1=O` was -0.641 (inactive); that for `CCOc1ccc(-c2nnc(N)s2)cc1` was -0.493 (inactive); that for `C=CCn1c(=O)c(C(=O)Nc2ccccc2C(=O)OCC)c(O)c2ccccc21` was -0.422 (inactive).
Same read-out and setting: the value for `C=CCn1c(COc2ccccc2)nnc1SCC(=O)C(C)(C)C` was -0.449 (inactive); that for `O=C(c1ccco1)N1CCN(C(=O)c2cc3c(s2)-c2ccccc2OC3)CC1` was -0.0429 (inactive); that for `O=C(NCc1cccs1)C1CCCN(c2ncccn2)C1` (stereo not given) was -0.5 (inactive).
With `Cc1cc(C)c2[nH]c(=O)c(C(c3nnnn3Cc3ccc4c(c3)OCO4)N3CCC(C)CC3)cc2c1` (stereo not given), the fluorescence slope is -0.428 (inactive).
Turning to `COc1cccc(-c2nc(CS(=O)(=O)CC(=O)Nc3cc(C)ccc3C)c(C)o2)c1`, the fluorescence slope was -0.517 (inactive).
Still for that read-out and setting: as for `Cc1ccc(C2=Nc3ccccc3NC(C)(c3ccc(C)o3)C2)o1` (stereo not given), the figure is -0.54 (inactive).
Same read-out and setting: the value for `CCOC(=O)c1ccc(N=c2sc(C(=O)OC)cc(=O)n2Cc2ccco2)cc1` was -0.608 (inactive); that for `COc1ccc2c(c1)C(C)=CC(C)(C)N2C(=O)CSc1nnc(-c2ccc(C)cc2)o1` was -0.451 (inactive).
Regarding `CC(C)C1N=C2c3ccccc3N=C(SCc3cc(=O)n4ccccc4n3)N2C1=O` (stereo not given), the fluorescence slope is -0.451 (inactive).
Still for that read-out and setting: the value for `CCCCN(CCCC)CCn1cnc2c([nH]c3ccc(OC)cc32)c1=O` was -0.536 (inactive).
Same read-out and setting: as for `CC1CC(=O)c2cnc(NCC3CCCO3)nc2C1` (stereo not given), the figure is -0.404 (inactive); as for `CCC(CO)Nc1ncnc2c1cnn2-c1ccc(Cl)cc1` (stereo not given), -0.54 (inactive).
As to `CC(C)CCNC(=O)C(C)N(Cc1ccc(F)cc1)C(=O)c1ccc(CN2CCCCC2)o1` (stereo not given), the fluorescence slope was -0.284 (inactive).
On the same count and under the same terms, as for `O=C(OC1CCOC1=O)c1ccc(S(=O)(=O)N2CCCCCC2)cc1` (stereo not given), the figure is -0.329 (inactive); as for `COC(=O)C1C(=O)c2c([nH]c(C(=O)OCCOC(C)C)c2C)CC1C` (stereo not given), -0.393 (inactive).
Same read-out and setting: the value for `CC(=O)c1cc(-c2ccc(F)cc2)n(CCC(=O)Nc2cc(C)[nH]n2)c1C` was -0.507 (inactive).
Still for that read-out and setting: as for `CCCn1c(=O)c2ccccc2n2c(SCCOc3ccccc3F)nnc12`, the figure is -0.477 (inactive); as for `O=C1c2ccccc2C(Nc2ccc(F)c(Cl)c2)N1Cc1ccco1` (stereo not given), -0.442 (inactive); as for `COCCn1c(COc2ccc(Cl)cc2)nnc1SCC(N)=O`, -0.586 (inactive).
In the case of `CCOC(=O)N1CCN(S(=O)(=O)c2ccc(F)c(C(=O)Nc3cc(C)cc(C)c3)c2)CC1`, the fluorescence slope was -0.393 (inactive).

The values above are taken from PubChem BioAssay.
